Source: PubChem BioAssay AID2284367 (EPA ToxCast)
More than one record can exist for a structure, and the calls need not agree. The source made the active and inactive calls. How the source made its calls: active means hit-call score of the fitted dose curve at least 0.9, where 1 is the maximum; inactive means score below 0.9.

Biological target: human Peroxisome Proliferator-activated Receptor alpha (PPARa) Agonism, conducted at France lab site, PPARA (gene 5465) (UniProt Q07869)
Experiment: ERF_FR_NR_COA_hPPARA: Eurofins (ERF) Nuclear Receptor (NR) Functional Coactivator Assay for human Peroxisome Proliferator-activated Receptor alpha (PPARa) Agonism, conducted at France lab site
Description: ERF_FR_NR_COA_hPPARA is a biochemical, single-readout assay that uses extracted gene-proteins in a cell-free assay. Measurements were taken 2 hours after chemical dosing in a 384-well plate. See PPARalpha Human NHR Functional Agonist Coactivator Assay, Cerep.ERF_FR_NR_COA_hPPARA is an assay component calculated from the ERF_FR_NR_COA_hPPARA assay. It is designed to measure FRET using a type of binding reporter as detected by fluorescence intensity of GW7647 with fluorimetry technology.Data from the assay component ERF_FR_NR_COA_hPPARA was analyzed at the assay endpoint, ERF_FR_NR_COA_hPPARA, in the positive analysis fitting direction relative to DMSO as the negative control and baseline of activity. Using a type of binding reporter, gain-of-signal activity can be used to understand changes in binding as they relate to gene PPARA. To generalize the intended target to other relatable targets, this assay endpoint is annotated to the nuclear receptor intended target family, where the subfamily is non-steroidal.
Human cells are incubated for 3 hours at room temprature with GW7647 as control activator. Test Sample Requirements: Minimum for 1) Screen: 75 ul of 10 mM stock or 1 mg (pre-weighed) powder (assuming FW =<500 and purity 100%).

Chain of human Peroxisome Proliferator-activated Receptor alpha (PPARa) Agonism, conducted at France lab site, PPARA (gene 5465) (Q07869 whole entry, looked up): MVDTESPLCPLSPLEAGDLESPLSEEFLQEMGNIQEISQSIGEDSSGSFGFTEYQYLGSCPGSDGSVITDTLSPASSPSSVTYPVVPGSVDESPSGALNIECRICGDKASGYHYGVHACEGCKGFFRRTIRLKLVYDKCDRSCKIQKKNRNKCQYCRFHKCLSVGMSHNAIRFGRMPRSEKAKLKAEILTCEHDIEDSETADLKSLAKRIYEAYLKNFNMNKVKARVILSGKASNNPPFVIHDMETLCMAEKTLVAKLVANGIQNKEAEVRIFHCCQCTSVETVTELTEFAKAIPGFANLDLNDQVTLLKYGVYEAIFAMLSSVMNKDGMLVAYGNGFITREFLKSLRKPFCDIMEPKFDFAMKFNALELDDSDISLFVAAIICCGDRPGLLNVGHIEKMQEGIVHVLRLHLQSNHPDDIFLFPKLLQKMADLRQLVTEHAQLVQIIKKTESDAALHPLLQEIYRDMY

Question: With `O=C(O)C(F)(F)C(F)(F)C(F)(F)C(F)(F)C(F)(F)C(F)(F)F` as the compound, how does the outcome read?
Answer: inactive

Question: For `O=C(O)CCC(F)(F)C(F)(F)C(F)(F)F`, which outcome is on record?
Answer: inactive

Question: Which outcome does the source give for `CC(C)(Oc1ccc(C(=O)c2ccc(Cl)cc2)cc1)C(=O)O` here?
Answer: inactive

Question: How did the outcome turn out when `CN(CCOc1ccc(CC2SC(=O)NC2=O)cc1)c1ccccn1` (stereo not drawn) was run?
Answer: inactive

Question: With `O=C(O)C(F)(F)OC(F)(F)C(F)(F)OC(F)(F)F` as the compound, how does the outcome read?
Answer: inactive

Question: Which outcome does the source give for `O=C(CC(=O)C(F)(F)C(F)(F)C(F)(F)F)c1cccs1` here?
Answer: inactive

Question: With `O=C(O)C(F)(F)C(F)(F)C(F)(F)C(F)(F)C(F)(F)C(F)(F)C(F)F` as the compound, how does the outcome read?
Answer: inactive

Question: `O=C(Cl)C(F)(F)C(F)(F)C(F)(F)C(F)(F)C(F)(F)C(F)(F)F` was tested. Which outcome did it give?
Answer: inactive

Question: Which results are given for `O=C(O)C(F)(F)C(F)(F)C(F)(F)C(F)(F)C(F)(F)C(F)(F)C(F)(F)F`?
Answer: outcome: inactive; AC50: 3.17 µM (active)

Question: `O=C(O)C(F)(F)C(F)(F)C(F)(F)C(F)(F)C(F)(F)C(F)(F)C(F)(F)C(F)(F)Cl` was tested. Which outcome did it give?
Answer: inactive

Question: With `O=S(=O)(O)C(F)(F)C(F)(F)C(F)(F)C(F)(F)C(F)(F)C(F)(F)C(F)(F)C(F)(F)F` as the compound, how does the outcome read?
Answer: inactive

Question: For `O=S(=O)(O)C(F)(F)C(F)(F)C(F)(F)C(F)(F)C(F)(F)C(F)(F)F`, which outcome is on record?
Answer: inactive
